High-throughput results as filed in PubChem.
Pf Dd2 growth = inhibitors of Plasmodium falciparum Dd2 growth; P. falciparum Dd2 growth, SYBR Green, 72 h; Potency, µM (series often up to 28.9 µM), for inactives: top-dose activity, negative = inhibition, actives largely listed as inhibitors; actives 4.3% (n = 120,000); active means well fitted inhibition curve with a large enough effect;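 further: plate controls were DMSO vehicle for no effect and reference drug for full effect; nearly all actives have a fitted effect of over 65% in size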
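Readout: SYBR Green fluorescence, 485 nm excitation, 535 nm emission, after ~16 h lysis at 37C. Before that, Dd2-infected red cells (2.5% hematocrit) grew 72 h with compound, 29 uM top final concentration.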
Starred values were filed as active, the others as inactive; i = inactive; [ ] = remark or other dose. Only a selection was taken, and hits are over-represented in it overall. Potency means the concentration at half of the fitted maximal effect.

SMILES | Pf Dd2 growth
COc1cccc(CN2CCc3c(cc(C(=O)N4CCN(CC(C)C)CC4)n3C)C2)c1 | 6.31µM*
COc1ccc(-c2nc(C(C)C)nc3c2CCN(C(=O)c2ccc(F)cc2)CC3)cc1 | 11.2µM*
COc1ccc(-n2nc3c(N4CCCC(C(=O)NCCc5ccccc5C)C4)nnc(C)c3c2C)cc1 (configuration not stated) | 8.91µM*
c1cncc(-c2nc3ncccc3[nH]2)c1 | -5.9%[44.1 µM]
COc1ccc(-c2ccc3ncc(Nc4ccc(C(N)=O)cc4)n3n2)cn1 | i
COc1cccc(CC(=O)Nc2ccc3c(N4CCCCC4)ncnc3c2)c1 | 11.2µM*
Cc1ccc2nc(-c3cccnc3)c(Nc3ccc(C(C)C)cc3)n2c1 | 18.1%
CN1CCC(NC(=O)C2CCC(=O)N(Cc3cccc(C(F)(F)F)c3)C2)CC1 (configuration not stated) | 9.0%
COCCN1CCCN(C(=O)C2CCC2)c2ccccc21 | i
CCN1CCN(CCCN2CC3(CCN(C(=O)CN)CC3)OC2=O)CC1 | -7.7%
Cc1cc(C(=O)N2CCN(c3ccc(F)cc3)CC2)c2c(C)nn(-c3cccc(Cl)c3C)c2n1 | 25.1%
CCC(NC(=O)c1cnc(-c2ccccc2)nc1-c1ccncc1)c1ccc(OC)cc1 (configuration not stated) | -11.7%
CN(C)C[C@@H]1CN(S(C)(=O)=O)C[C@H]1NC(=O)CCn1cccn1 | 26.9%
COc1ccc(C2(C(=O)N3CCCC(c4nc(C(C)C)no4)CCNC(=O)CC3)CC2)cc1 (configuration not stated) | -2.7%
O=C(Nc1ccnn1C1CCN(Cc2ccc3c(c2)CCO3)CC1)c1ccccc1Cl | -4.6%
Cc1ccn(CC(=O)N2C[C@@H](CO)[C@H](c3nc(C4CC4)no3)C2)n1 | 25.1%
N#Cc1cccc(CN2CCC3(CC2)CN(c2ncccn2)CC3CO)c1 (configuration not stated) | -14.9%
COc1ccccc1N1CCN(C(=O)C[C@@H]2CCNC[C@@H]2Cc2cc(-c3ccc(F)cc3)on2)CC1 | 11.2µM*
COC[C@H]1CCCN1C(=O)[C@@H](C)C1CC[C@@]2(C)CC[C@H](NC(=O)c3ccccn3)[C@@H](C)[C@@H]2[C@H]1O (some centres not stated) | -20.2%
COc1ccc(Cl)cc1C(=O)N1CCC2(CC1)NC(=O)N(c1cccc(F)c1)N2 | 10µM*
COc1ccc(S(=O)(=O)N2CCC(C(=O)Nc3ccc(Oc4ccccc4)cc3)CC2)cc1 | -5.3%
COc1ccc(-c2cc(N3CCC(NC(=O)c4ccccc4C)C3)n[nH]2)cc1 (configuration not stated) | i
Cc1ccccc1C(=O)Nc1sc2c(c1C(=O)NCc1ccco1)CCC(C(C)(C)C)C2 (configuration not stated) | 11.2µM*
CCCC(C)N1CC2(CCN(C(=O)c3cnn4ccccc34)CC2)OC1=O (configuration not stated) | -12.3%
CC(C)OC(=O)NN(C(=O)OC(C)C)[C@@H]1C=C(C(=O)N[C@H](C)C(N)=O)C[C@@H](O)[C@H]1O | -4.9%[44.1 µM]
SMILES | Pf Dd2 growth
CCn1cc(S(=O)(=O)c2ccccc2)c(=O)c2cc(C)ccc21 | -21.1%
Cn1c(Cn2cccn2)nnc1C1CCCN(c2nccc(N)n2)C1 (configuration not stated) | -7.5%
CCC(=O)N1CCc2cc(Br)cc(S(=O)(=O)CCC(=O)Nc3cccc(Cl)c3)c21 | 7.08µM*
CC(C)(C)CC(=O)N1Cc2[nH]cnc2C[C@H]1C(=O)NCc1ccccc1 | i
COc1cccc(C(=O)N2CCC3(CC2)N(C)C(=O)CS3(=O)=O)c1C | 9.6%
O=C(Nc1ccc(S(=O)(=O)N(Cc2ccccc2)c2ccccc2)cc1)c1ccc(F)cc1 | 69.1%
COc1ccc(O)c(CN2CCC(CO)(Cc3ccccc3Cl)CC2)c1 | 8.91µM*
COCCN(Cc1ccc(C)cc1)Cc1ccc(C#N)cc1 | i
CCOC(=O)c1cc(-c2ccc(C)cc2)n(CCC(=O)NCCc2ccc(C)cc2)c1C | i
COc1ccc(NC(=O)c2ccc(-c3cccc(Cl)c3C)o2)cc1 | 9.6%
COc1cccc(-c2nc(N3CCOCC3)cc3c2CN(Cc2ccccc2)C3=O)c1OC | 11.2µM*
CCNC(=O)Cc1c[nH]c2ncc(-c3cccnc3OC)cc12 | i
CCCN(CC1CC1)C(=O)C1CCc2ncc(-c3ccc(F)cc3)n2C1 (configuration not stated) | i
CN1CCCCCCN(C(=O)Cn2c(=O)oc3ccccc32)[C@H]2CCC[C@H]2C1=O | -10.3%
CSc1ncc(C(=O)N2CCN(c3cc(C)ccc3C)CC2)c(C)n1 | 15.6%
CCCS(=O)(=O)N1CC(Oc2ccccc2-c2noc(C)n2)C1 | 17.5%
O=C(C[C@@H]1O[C@H](CNC(=O)c2cccc(F)c2)[C@@H](O)[C@H]1O)NC1CC1 | 35.7%[44.1 µM]
COc1ccc(-c2nc(C)nc3c2CCN(C(=O)c2ccc(C)cc2)CC3)cc1 | -18.8%
COc1cccc(CNC(=O)Cn2cccc2-c2nc(-c3ccc(F)cc3)no2)c1OC | 17.7%
CCOc1ccc(CC(=O)NC2CCN(c3cc(-c4ccc(Cl)cc4)[nH]n3)CC2)cc1OCC | i
NC(=O)[C@@H]1CN(C(=O)c2ccc(F)cn2)C[C@H]1COc1ccccc1 | 18.1%
COc1ccc(C2(C(=O)N3CCC4(CC3)CC(N3CCCCC3)CCO4)CC2)cc1 (configuration not stated) | i
O=C(CC1CCCCC1)N1CC(F)(F)C[C@H]1c1nnc(C2CC2)o1 | 6.6%
CCCCCC(=O)Nc1nc2c(s1)C[C@@H]1[C@](C)(CO)[C@H](O)CC[C@@]1(C)[C@@H]2CC(=O)NCc1ccccc1 | -6.2%
CCCCCC(=O)Nc1nc2c(s1)C[C@@H]1[C@](C)(CO)[C@H](O)CC[C@@]1(C)[C@@H]2CC(=O)NC1CC1 | -2.9%
SMILES | Pf Dd2 growth
Cc1ccc(S(=O)(=O)N2CC[C@H]3NC(=O)N(c4ccc(C(C)C)cc4)C(=O)[C@H]32)cc1 | -9.2%[44.1 µM]
O=C(NC1CCCC1)c1ccc2nnc(-c3cncc(Cl)c3)n2c1 | 1.2%
CC(C)(C)c1cc(C[C@H]2CNCC[C@H]2CC(=O)NC2CCCCC2)no1 | i
CCC(NC(=O)c1ccc2nc(-c3ccc(F)cc3)cn2c1)c1ncc(C)[nH]1 (configuration not stated) | 7.94µM*
CCC(=O)N1CCc2cc(Br)cc(S(=O)(=O)CCC(=O)N3CCN(c4cc(C)ccc4C)CC3)c21 | -8.9%
Cc1ccc(-n2cc3c(c2-c2ccccc2Br)c(=O)n(C)c(=O)n3C)cc1N | 12.6µM*
Cc1ccc(CCNC(=O)c2ccc(CSc3nc4ccncc4n3Cc3ccc(F)cc3)cc2)cc1 | 4.47µM*
CCCN1CCN(CCCNC(=O)c2cc3c(Cl)nc4ccccc4c3s2)CC1 | 10µM*
Cc1ccc(-n2c(SCC(=O)Nc3cccc(Cl)c3)nc3n[nH]c(C)c3c2=N)cc1 | 12.6µM*
Cc1nc2scc(CC(=O)NC(C)C)n2c(=O)c1-c1cc(C)n(-c2cccc(F)c2)n1 | i
COCCNC(=O)CCCN1C(=O)COc2ccc(C(=O)COc3ccc(Cl)c(C)c3)cc21 | i
CC(C)CCN1CCC(N2CCN(C(=O)c3ccncc3)CC2)C1=O (configuration not stated) | -18.3%
Cc1ccccc1C(=O)N1CCC2(CC1)N=C(c1ccccc1)NO2 | -14.0%
COc1ccc(C(=O)N2CCC3(CC2)CC(OC)CCO3)cn1 (configuration not stated) | -7.9%
CCOC(=O)c1cnc2c(ccc3ccccc32)c1Nc1cccc(OC)c1 | 51.3%
O=C(c1ccccn1)N1CC(CO)C2(CCNCC2)C1 (configuration not stated) | 26.2%
